From PubChem BioAssay (NCI)
Compounds without any hit were thinned out: in the full panel of roughly 79,000, 15% have a hit. A number with no mark means an inactive call. The source made the active and inactive calls. No stated cut-off is given here; in the data, active means growth inhibition above about 70%; inactive means the rest.

Assay: NCI Yeast Anticancer Drug Screen. Data for the rad50 strain (AID 155);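 further: 0% = growth of vehicle-only cultures of the same strain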
Conditions: S. cerevisiae rad50 strain growth inhibition, stronger effect = higher value
Method: Growth inhibition of yeast strains with defined genetic alterations is measured as a screen for potential anti-cancer activity. Selected strains with alterations in DNA damage repair or cell cycle control were exposed to compounds and growth inhibition was measured relative to vehicle treated controls. The strain used in this assay is rad50

[1] = at 5.0 µM (retest, dose inferred, filed as 0.5)
[2] = at 50.0 µM (retest, dose inferred, filed as 5.0)

| Structure (SMILES) | growth inhibition [1] | growth inhibition [2] | growth inhibition (at 50.0 µM) |
| --- | --- | --- | --- |
| Nc1nc(-c2ccc(Cl)cc2)cs1 | -20% | 94% (active) | 98% (active) |
| c1ccc2c(B(c3cccc4ccccc34)c3cccc4ccccc34)cccc2c1 | 0% | 98% (active) | 99.1% (active) |
| C=CCCCCO/N=C/c1c2c(O)c3c(O)c(C)c4c(c3c1O)C(=O)C(C)(O/C=C/C(OC)C(C)C(OC(C)=O)C(C)C(O)C(C)C(O)C(C)/C=C/C=C(\C)C(=O)N2)O4 (configuration not stated) | 44% | 89% (active) | 86.4% (active) |
| COc1ccc(C2CC(c3c(O)ccc4ccccc34)=NN2)cc1OC (configuration not stated) | -4% | 97% (active) | 89.2% (active) |
| CC(=O)OC1=CC2=CCC3C(CCC4(C)C(C(C)=O)CCC34)C2(C)CC1 (configuration not stated) | -12% | 0% | -5.65% |
| C=C1C[C@H](O)[C@H]2C(C[Se]c3ccccc3)C(=O)O[C@@H]2[C@H]2[C@H](C)C(O)C[C@@H]12 (some centres not stated) | 2% | 35% | 43.6% |
| CCCCCCC(C)S(=O)(=O)c1ccc(C)cc1 (configuration not stated) | 3% | 63% | 58.5% |
| COC(=O)CCC(NC(=S)N/N=C(\C)c1cnc2ccccc2n1)C(=O)OC (configuration not stated) | 12% | 12% | 34.1% |
| O=c1[nH]c2c([N+](=O)[O-])cc(Cl)cc2nc1/C=C(\O)c1ccco1 | 17% | 74% (active) | 72.7% (active) |
| COC(=O)/C=N/O | -17% | 7% | -19.4% |
| O=C(NNc1nc(-c2ccccc2)cs1)C(F)(F)F | 83% (active) | 97% (active) | 86.8% (active) |
| CCCCCCCCCCCC1=NCC(C)N1 (configuration not stated) | -39% | 26% | 71.9% (active) |
| Nc1ccc2[nH]c3ccccc3c2c1 | -4% | 6% | 92.3% (active) |
| COC(=O)/C(=C/C=C(c1ccccc1)c1ccccc1)N(C(C)=O)C(C)=O | 0% | 13% | 99.4% (active) |
